Source: PubChem BioAssay
Active and inactive are the calls of the source.

Tests used:
Albumin (Bos taurus) = Albumin (Bos taurus) (UniProt P02769); test: bovine serum albumin binders on microarray, profiling panel, artefact control for SMM control protein annotation, biochemical, small-molecule microarray, Alexa647 label, 635/667 nm fluorescence (AID 1118); settings: BSA-A647 binding, fluorescence 635 nm, higher = more signal;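 further: score merges 667 nm emission intensity and signal-to-noise per printed compound spot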
[1] = small-molecule microarray binders of probe aXIP, primary screen, biochemical, NeuroSMM set, 635/667 nm fluorescence (AID 1119); settings: higher = more signal, called active from +8 up or from −8 down;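 further: probe is the protein aXip251-270 applied at 1 µg/mL to compound-printed slides; binding of probe to printed compounds measured as 667 nm fluorescence plus signal to noise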
[2] = small-molecule binders of probe aNOTCH3, primary screen, biochemical, small-molecule microarray, 635/667 nm fluorescence (AID 1120); settings: higher = more signal;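 further: probe is a biotin-tagged antibody raised against NOTCH3 rather than NOTCH3 protein; score merges spot fluorescence near 667 nm with spot signal to noise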
[3] = small-molecule binders of probe aNOTCH2, primary screen, biochemical, small-molecule microarray, 635/667 nm fluorescence (AID 1121); settings: higher = more signal;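 further: score merges feature fluorescence read at 667 nm with its signal to noise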
[4] = molecular target: Carbonic anhydrase 2 (Homo sapiens) (UniProt P00918); test: CAII small-molecule binders, profiling panel, biochemical, small-molecule microarray, Alexa647-labelled CAII (AID 1122); settings: CAII-A647 binding fluorescence, higher = more signal
[5] = COS7 lysate on small-molecule microarray, probe aHis, 635 nm (AID 1123); settings: COS7 cell lysate, fluorescence, higher = more signal;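 further: z-score combines 667nm fluorescence intensity with signal-to-noise per printed compound spot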
[6] = compound binding in COS7 lysate, probe aLAP1, primary screen, cell lysate, small-molecule microarray (AID 1124); settings: probe aLAP1, fluorescence, higher = more signal;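 further: lysate comes from COS7 cells expressing LAP1 and is applied at 0.3 µg/mL; score merges spot fluorescence near 667 nm with signal-to-noise over triplicate slides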
Sam68 (KHDRBS1) = test: Sam68 small-molecule binders, primary screen, biochemical, small-molecule microarray, 635 nm fluorescence (AID 1125); settings: small-molecule microarray binding, higher = more signal;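 further: score merges 667 nm channel intensity with signal to noise over triplicate slides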
[7] = test system: Chordin-like protein 2 (CHRDL2); test: CHRDL2 small-molecule binders, primary screen, biochemical, small-molecule microarray, 635 nm fluorescence (AID 1126); settings: small-molecule microarray binding, fluorescence 635 nm; higher = more signal;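 further: printed compound slides probed with Chrdl2 protein at 4 µg/mL for 1 h at 4 C; score merges 667 nm emission intensity with signal to noise over three replicate slides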
[8] = molecular target: Concanavalin-A (Canavalia ensiformis) (UniProt P02866); test: ConA small-molecule binders, primary screen, artefact control for SMM control protein annotation, biochemical, small-molecule microarray, Alexa647 label, 635 nm (AID 1127); settings: ConA-A647 binding fluorescence, higher = more signal;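 further: z combines 667 nm emission intensity with signal-to-noise across three replicate slides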
Sequence of Concanavalin-A (Canavalia ensiformis) (P02866 whole entry, looked up): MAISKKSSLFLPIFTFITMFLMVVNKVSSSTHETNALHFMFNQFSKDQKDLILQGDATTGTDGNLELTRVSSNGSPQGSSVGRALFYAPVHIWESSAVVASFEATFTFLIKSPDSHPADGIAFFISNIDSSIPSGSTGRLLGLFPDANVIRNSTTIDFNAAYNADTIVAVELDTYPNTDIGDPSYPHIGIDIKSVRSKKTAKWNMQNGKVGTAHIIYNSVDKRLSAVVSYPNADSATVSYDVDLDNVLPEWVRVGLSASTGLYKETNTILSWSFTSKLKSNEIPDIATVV

Sequence of Albumin (Bos taurus) (P02769 whole entry, looked up): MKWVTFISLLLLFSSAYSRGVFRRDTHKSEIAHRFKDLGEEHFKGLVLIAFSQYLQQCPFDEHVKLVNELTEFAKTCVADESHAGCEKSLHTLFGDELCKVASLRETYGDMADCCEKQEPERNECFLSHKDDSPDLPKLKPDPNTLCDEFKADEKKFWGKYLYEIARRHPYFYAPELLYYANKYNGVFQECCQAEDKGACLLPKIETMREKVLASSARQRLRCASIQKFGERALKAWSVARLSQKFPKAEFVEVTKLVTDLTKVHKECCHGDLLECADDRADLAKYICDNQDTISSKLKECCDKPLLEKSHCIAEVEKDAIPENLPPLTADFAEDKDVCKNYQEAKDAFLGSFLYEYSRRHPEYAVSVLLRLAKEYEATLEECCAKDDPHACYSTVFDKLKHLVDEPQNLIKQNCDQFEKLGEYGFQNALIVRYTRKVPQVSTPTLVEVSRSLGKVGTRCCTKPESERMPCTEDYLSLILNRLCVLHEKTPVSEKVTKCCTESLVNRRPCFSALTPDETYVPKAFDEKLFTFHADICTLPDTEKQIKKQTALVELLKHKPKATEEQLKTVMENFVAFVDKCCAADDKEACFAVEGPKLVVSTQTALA

Compound	composite z-score (Albumin (Bos taurus))	composite Z-score [1]	composite z-score [2]	composite z-score [3]	composite z-score [4]	composite z-score [5]	composite z-score [6]	composite z-score (Sam68 (KHDRBS1))	composite z-score [7]	composite z-score [8]
C#C[C@@H]1Oc2ccccc2S(=O)(=O)N2CCC[C@H]12	-0.13	0.235 (inactive)	-0.063	-0.185	0.256	-1.2	-0.34	-1.29	0.424	-0.512
CCOC(=O)C1=CC[C@H]2C(=O)N(CC)C(=O)[C@@H]12	0.343	0.806 (inactive)	0.0242	-0.0866	0.522	1.01	0.111	1.09	0.363	0.65
Cc1ccc(S[C@]2(C(=O)O)CC(=O)N(Cc3ccccc3)[C@@H]2c2ccc(CO)cc2I)cc1	0.258	-0.523 (inactive)	-0.206	-0.13	0.701	0.921	0.223	0.21	0.347	0.883
CC(C)(C)N1CC=CC23O[C@@H]4C=CCCOC(=O)C4[C@H]2C(=O)N(CCCCCO)[C@@H]3C1=O (stereo not given in full)	0.568	0.08 (inactive)	0.285	-0.175	0.874	0.518	0.726	0.598	-0.503	-0.339
O=C1[C@H]2[C@H]3[C@H](O)[C@H](O)CC(=NOCc4ccccc4)[C@@H]3CC[C@H]2C(=O)N1C1CCCCC1	0.0567	-0.718 (inactive)	-0.0903	-0.196	0.539	0.737	-0.785	0.357	-0.142	-0.0593
Cc1cc2c(nc1C)CCCN2CC(C)ON=C1[C@H]2CCn3c(=O)n(-c4ccccc4)c(=O)n3[C@H]2[C@H](O)[C@@H]2O[C@H]12 (stereo not given in full)	0.243	0.506 (inactive)	0.173	-0.0535	0.171	0.198	0.136	1.24	0.647	0.367
CCOC(=O)[C@H](Cc1ccccc1)NC(=O)CCC1CC(OC(=O)NCc2ccc3c(c2)OCO3)CC2(CCCC(COC(=O)NCc3cccc(C(F)(F)F)c3)O2)O1 (stereo not given in full)	-0.0075	-0.944 (inactive)	0.0224	-0.123	-0.106	0.287	-0.0375	0.843	0.393	0.546
O=C1[C@H]2[C@H]3[C@H](O)[C@H](O)CC(=NOCc4ccccc4)[C@@H]3CC[C@H]2C(=O)N1Cc1ccccc1	0.55	-0.119 (inactive)	-0.0043	-0.14	0.251	-0.256	-0.355	0.598	0.417	-0.0677
C=CC[C@@H]1C=C[C@H](ON=C(C)CCN2CCc3nc(CC)c(CC)cc3C2)[C@@H](CO)O1	0.7	-2.12 (inactive)	0.325	-0.131	0.221	0.226	0.38	0.822	0.971	-0.442
COC(=O)[C@@H]1N=C(c2ccc(OCCCO)cc2)O[C@@H]1c1ccccc1N=[N+]=[N-]	0.731	-0.384 (inactive)	0.149	-0.0534	0.666	1.92	0.35	1.05	-0.456	0.928
Cc1cc2c(c(=O)o1)[C@H](O)[C@H]1O[C@H]1C2=O	-1.02	-0.18 (inactive)	0.255	-0.0076	0.0024	-0.682	-0.106	-0.333	0.26	-0.0383
C=CC[C@@H]1C=C[C@H](ON=C2c3cc(OC)ccc3O[C@H](c3cccc(OC)c3)[C@H]2O)[C@@H](CO)O1	0.764	0.196 (inactive)	-0.253	-0.0956	0.427	0.425	0.266	-0.194	0.105	-0.302
O=C1C2C=CC(C(O)c3ccc([N+](=O)[O-])cc3)N(Nc3ccc([N+](=O)[O-])cc3)C2C(=O)N1c1ccccc1 (stereo not given)	0.921	0.373 (inactive)	0.351	0.0518	0.661	2.71	0.789	1.29	-0.256	1.19
CC(=O)OC[C@H]1O[C@H](CC=NOC[C@@H](C)[C@H](OCc2ccccc2)C(C)C)C=C[C@@H]1OC(C)=O	-0.428	0.156 (inactive)	-0.0773	-0.11	-0.253	0.043	-0.223	0.377	0.186	-0.182
C[C@H](c1ccccc1)N1C(=O)[C@H]2[C@H]3[C@H](O)[C@H](O)CC(=O)[C@@H]3CC[C@H]2C1=O	0.493	0.17 (inactive)	0.148	-0.114	0.496	0.13	0.876	-0.0681	0.604	0.162
Cc1ccc(S(=O)(=O)N[C@@H]2COC(=O)[C@H](C)COC(=O)CC=C[C@H]2C)cc1	-0.601	-0.186 (inactive)	-0.224	-0.0817	-0.271	-0.32	-0.7	0.0715	1.23	-0.0405
